Experimental data published in PubChem BioAssay AID1347416 (National Center for Advancing Translational Sciences (NCATS), 2020).
Hit rate of the full screen: of about 4,100 compounds, about 1,600 (39%) were called active. About 25% were inconclusive and are not listed. Calls come from the whole dose curve; as a rule, active = well fitted inhibition curve with a large enough effect; inconclusive = small, poorly fitted or top-dose-only effect; inactive = no such curve, though single readings can be large or run the other way. Some of the results follow.
Potency is the fitted concentration of half-maximal effect.

Assay: qHTS Validation assay for Inhibitors of Plasmodium falciparum Dd2 growth in vitro; note: nearly all actives have a fitted effect of over 70% in size
Details: P. falciparum Dd2 in RBCs, SYBR Green growth, 72 h; series mostly up to 28.7 µM
Summary of the method: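 P. falciparum Dd2-infected red blood cells (2.5% hematocrit, 0.3% parasitemia) grown 72 h at 37 °C under 5% O2 with compounds in a titration, 29 uM to 0.5 nM final. Growth read as SYBR Green-1 fluorescence after ~16 h lysis; artesunate 300 nM as positive control.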
With CC(C)Cc1nc2nccc(-c3cccs3)n2n1 the Potency was “inactive”.
With CCCc1noc(-c2ccn3c(CNC(=O)C(C)Oc4ccccc4)nnc3c2)n1 (stereo not drawn) the Potency was “inactive”.
With COc1cccc(NC(=O)N[C@H]2C[C@@H](c3nc(C)no3)N(C)C2)c1 the Potency was 17.2 µM (active).
With Cc1cc(Nc2ccc(C(C)C)cc2)n2ncnc2n1 the Potency was 4.22 µM (active).
With COC(=O)c1cc(C(=O)c2ccc(Cl)cc2Cl)cn1C the Potency was 13.3 µM (active).
With CC(=O)Nc1ccc(NC2=Nc3ccccc3N3C2=Nc2c(c(C)nn2-c2ccccc2)C3c2ccccc2)cc1 (stereo not drawn) the Potency was 6.68 µM (active).
In the case of O=[S+]1([O-])NCC2(CCN(CC3CC3)CC2)Nc2ccccc21, the Potency is reported as “inactive”.
For Cc1ccc(S(=O)(=O)N(C)CC2CCOCC2)c(C)c1, the Potency was “inactive”.
With CC(C)(C)n1[nH]c2c3c(ccc2c1=O)C(=O)c1ccccc1C3=O the Potency was 4.73 µM (active).
For Cc1ccc(NC(=O)N(Cc2ccc3c(c2)OCO3)Cc2cc3cc4c(cc3[nH]c2=O)OCCO4)cc1, the Potency was 6.68 µM (active).
For COc1ccc(O)c(-c2cc(-c3cccs3)[nH]n2)c1, the Potency was “inactive”.
For Cc1cccc(Cn2nnc(C(=O)Nc3cc(C)ccc3C)c2N)c1, the Potency was “inactive”.
In the case of CCOc1cccc(/C=N/Nc2nc(N3CCCC3)nc(N3CCCC3)n2)c1O, the Potency is reported as “inactive”.
In the case of CC(C)C[C@@H]1N[C@H](C(=O)NC(C)C)Cc2cn(Cc3ccncc3)c3cccc1c23, the Potency is reported as 17.2 µM (active).
In the case of O=C(Cc1ccccc1)N1CCCC2(CC(c3cccc(C(F)(F)F)c3)=NO2)C1 (stereo not drawn), the Potency is reported as “inactive”.
In the case of CC(C)c1nc2c(c(-c3ccc(O)cc3)n1)CCN(Cc1ccccc1C(F)(F)F)CC2, the Potency is reported as 4.73 µM (active).
In the case of COc1ccc(C(=O)N2CCc3nn(Cc4ccccc4)c(=O)n3CC2)cc1F, the Potency is reported as “inactive”.
With CCN(CC)c1ccc(NC(=O)COc2ccccc2C#N)cc1S(=O)(=O)Nc1ccccc1OC the Potency was 7.5 µM (active).
For COCC(=O)NC1CCC12CCN(C(=O)c1ccc(C)nc1)CC2 (stereo not drawn), the Potency was “inactive”.
With COc1ccc(C(=O)N2CCN(c3nnc4cccc(C)n34)CC2)cc1F the Potency was “inactive”.
For CCn1ccc2sc(C)c(C(=O)N3CCC(Cc4ccccc4)CC3)c2c1=O, the Potency was “inactive”.
For Cn1cccc1C(=O)N1CC[C@H](NC(=O)Nc2ccc(F)cc2F)[C@H]1C(=O)N[C@H](Cc1ccccc1)C(N)=O, the Potency was “inactive”.
In the case of COc1ccc(N2CCN(c3cc(C4CC(N)C4)nc(N)n3)CC2(C)C)cc1 (stereo not drawn), the Potency is reported as 2.99 µM (active).
In the case of Cc1c(O)c(CN2CCCCC2)cc2c1oc(=O)c1ccccc12, the Potency is reported as 0.75 µM (active).
For COc1ccc(C2C=C(c3ccc(Cl)cc3)Nc3nc(-c4ccc(Cl)cc4)nn32)cc1 (stereo not drawn), the Potency was 0.237 µM (active).
In the case of O=C1CC(c2ccccc2)N(Cc2ccncc2)CCCN(S(=O)(=O)c2cccs2)CCN1 (stereo not drawn), the Potency is reported as 6.68 µM (active).
In the case of O[C@H]1CC[C@@H](Cc2cc(-c3ccc(F)cc3)on2)O[C@@H]1CNC1CCCCC1, the Potency is reported as 2.43 µM (active).
In the case of Cc1noc(C)c1-c1cc2c(cc(C)n2C)c(NCCN(C)C)n1, the Potency is reported as “inactive”.
With Oc1ccc(Cl)cc1CNCC1CCCCC1 the Potency was 4.22 µM (active).
For CCCC(=O)NC(c1ccc(C(C)C)cc1)c1ccc2cccnc2c1O (stereo not drawn), the Potency was 13.3 µM (active).
In the case of Cc1nn2c(c1-c1ccccc1OCc1ccccc1)N(Cc1ccccc1)CCC2, the Potency is reported as 15.3 µM (active).
In the case of CC1=C[C@@H](CNC(C)C)[C@H](C(C)C)C[C@H]1Cc1nnc(C(C)(C)C)o1, the Potency is reported as “inactive”.
In the case of Cc1ccc(C(=O)N2CCCCCCNC(=O)[C@@H]3CCC[C@@H]32)s1, the Potency is reported as “inactive”.
In the case of Cc1cccc(OCC2(CNCc3cccnc3)C[C@@H](O)[C@@H](O)C2)n1 (stereo partly drawn), the Potency is reported as “inactive”.
With CNC(=O)N1CCC(Cc2nncn2C(C)C)C1 (stereo not drawn) the Potency was “inactive”.
For CCC1=C(C(=O)OC)C(c2cccc(F)c2)N2C(CC(=O)NCCc3cccs3)=CSC2=N1 (stereo not drawn), the Potency was 9.44 µM (active).
In the case of Clc1ccc(-c2nc(N3CCOCC3)nc3ccccc23)cc1, the Potency is reported as “inactive”.
With COc1ccc(CNC[C@H]2O[C@H](Cc3cc(-c4ccccc4)on3)CC[C@@H]2O)cc1 the Potency was 3.85 µM (active).
In the case of CCOC(=O)c1c(C)[nH]c2c1-c1ccccc1C(=O)C2=O, the Potency is reported as 2.37 µM (active).
In the case of O=C(NC1CCCC1)N1CCC(Cc2nncn2CC2CC2)CC1, the Potency is reported as “inactive”.
For CCN(CC)CCN1C(=O)c2ccccc2NC1c1ccc(Br)cc1 (stereo not drawn), the Potency was 1.5 µM (active).
In the case of COc1ccc(C2=NOC3(CCN([S+](=O)([O-])c4cccc(OC)c4)C3)C2)cc1 (stereo not drawn), the Potency is reported as “inactive”.
For CCC(C(=O)NCCn1ccn2nc(-c3ccc(OC)cc3)cc2c1=O)c1ccccc1 (stereo not drawn), the Potency was 15 µM (active).
In the case of CCOCCOC1CCN(S(=O)(=O)c2c(C)noc2C)CC1, the Potency is reported as “inactive”.
In the case of O=C(NC1CCCN(c2cc(-c3ccccc3)[nH]n2)C1)c1ccccc1 (stereo not drawn), the Potency is reported as “inactive”.
For CN(C)c1nc2c(c(=O)[nH]1)CCN(Cc1ccc(Br)cc1)CC2, the Potency was 13.3 µM (active).
With O[C@H]1CC[C@@H](Cc2cc(COc3ccccc3)on2)O[C@@H]1CNCc1cccc(Cl)c1 the Potency was 2.11 µM (active).
For CCn1ncc(CN2CCCC23CCN(c2cc(C)nc4ccccc24)CC3)c1C, the Potency was 5.31 µM (active).
For COc1cc(C(=O)Nc2ccccc2OCc2cc(=O)n3cc(C)sc3n2)cc(OC)c1OC, the Potency was “inactive”.
In the case of CNC(=O)[C@H]1C[C@H](Oc2ccccc2)CN1C(=O)CCc1nc2ccccc2[nH]1, the Potency is reported as “inactive”.
With COc1ccc(C2=[N+](C)CCn3cccc32)c(OC)c1 the Potency was 10.6 µM (active).
For CCCc1cc(=O)oc2c(C)c(O)c(CN3CCCCC3)cc12, the Potency was 3.35 µM (active).
In the case of COc1ccc(Cl)cc1NC(=O)c1sc(-n2nc(C)c(Cc3ccccc3)c2C)nc1C, the Potency is reported as “inactive”.
